The text below walks through data of PubChem BioAssay.

This test is described as follows: MRP1 drug-resistance reversers in H69AR cells – cell-based, doxorubicin co-treatment, pilot screen (AID 601). The note with it: H69AR cells, CellTiter-Glo, 72 h; compound alone cytotoxicity; at 10 µM.
In general, viability refers to a read-out of living cells in per cent, often relative to untreated cells. As to `CC(C)(C)OC(=O)N1CC=C2C(C#N)=C(N)C(C#N)(C#N)[C@H](c3cccnc3)[C@H]2C1`, the viability amounted to 86.3%.
Turning to `COc1cccc(N(C(=O)c2ccco2)C(C(=O)NC2CCCC2)c2ccc(N(C)C)cc2)c1` (centres undefined), the viability was determined as 91.8%.
As for `CCOC(=O)C1(C(=O)OCC)C(c2ccccc2)CC(O)N1C(C)=O` (centres undefined), the viability came to 86.2%.
In the case of `Cc1cccc(NC(=O)c2cnc3sccn3c2=O)n1`, the viability stood at 100%.
Consider `CCCn1c(SCC(=O)Nc2nnc(-c3ccccc3)s2)nnc1-c1ccccn1`, for which the viability amounted to 102%.
As for `COc1ccc(-c2c3c(=O)n(C)c(=O)n(C)c3cn2-c2cccc(OC)c2)cc1`, the viability was 89.7%.
For the compound `CCOC(=O)C1CCN(Cc2ccc(C(=O)OC)cc2)CC1`, the viability was determined as 87.4%.
For the compound `O=C1c2ccccc2C(Nc2ccc3c(c2)OCCO3)N1Cc1ccco1` (centres undefined), the viability worked out at 80.7%.
Consider `COc1cc(/C=N/n2c(C)nnc2C)cc(OC)c1OC`, for which the viability came to 103%.
Take `Cc1cccc(N(C)C(=O)c2cc3cc4ccc(C)cc4nc3o2)c1`: the viability is 12%.
To `Cc1cc(NC(=O)CSc2nccn2-c2ccc(Cl)cc2)no1` belongs 106%.
With `Cc1ccc2[nH]c(=O)c(CN(CCCO)S(=O)(=O)c3c(C)ccc4nsnc34)cc2c1`, the viability was 96.8%.
With `Cc1ccc(S(=O)(=O)C2(C(=O)N3CCCCCC3)CC2)cc1`, the viability turned out to be 107%.
As for `COc1cc(CN2CCSCC2)cc(OC)c1OC`, the viability is 109%.
`CCOc1ccc(-c2nc(S(=O)(=O)c3ccccc3)c(NCc3cccnc3)o2)cc1`: the viability amounted to 97.6%.
To `CC(=O)Nc1ccc(NS(=O)(=O)c2ccc(Cl)c(C(=O)O)c2)cc1` belongs 103%; to `CC(=O)CCc1ccc(OCCCCn2cncn2)cc1`, 92.9%; to `CCCC(=O)Nc1ccc(NC(=O)c2ccccc2OC)cn1`, 92.9%.
Turning to `CCOC(=O)c1[nH]c(C)c(C(=O)Nc2ccccc2F)c1C`, the viability was 16.1%.
For the compound `COc1ccccc1C(=O)N1CCN(CCc2ccccc2)CC1`, the viability was found to be 103%.
Take `CCN1CCN(c2c(Cl)cccc2NC(=O)c2ccc3c(c2)OCCO3)CC1`: the viability amounted to 81.7%.
Next, `COc1ccccc1NS(=O)(=O)c1ccc(OC)c(OC)c1`: 99.8%; `CN(C(=O)c1ccc(S(=O)(=O)NC2CCCC2)cc1)C1CCCCC1`: 102%; `C/C(N)=C(/C#N)C(=O)COC(=O)c1cc(S(=O)(=O)N2CCCCC2)ccc1C`: 95.8%.
As to `CC(=O)Nc1ccc(-c2cc3ccccc3o2)cc1`, the viability was found to be 95.9%.
Next, `CCN(CC)S(=O)(=O)c1ccc2oc(C(=O)O)c(C)c2c1`: 103%; `CCn1c(=O)cc(SCC(=O)Nc2ccc3c(c2)OCO3)c2ccccc21`: 87.9%.
For `CN(C(=O)c1ccncc1)C1CC(C)(C)N(O)C(C)(C)C1`, the viability came to 92.3%.
As to `CCCC(=O)Nc1ccccc1NC(=O)CN(C)S(=O)(=O)c1ccc(C)cc1`, the viability was 98.9%.
As for `Cn1c(=O)cc(OCC(=O)NCCCN2CCN(Cc3ccccc3)CC2)c2ccccc21`, the viability was determined as 103%.
Take `CCNC(=O)C1CC(=O)N(Cc2ccc3c(c2)OCO3)C(=Nc2ccc(OCC)cc2)S1` (centres undefined): the viability was 66.1%.
For the compound `Cc1cc(-c2ccccc2)nc2cc(C(N)=O)nn12`, the viability worked out at 96%.
As to `Cc1ccc(C)c(-n2c(Cc3cc(=O)[nH]c(=O)[nH]3)nnc2SCC(=O)NCc2ccco2)c1`, the viability turned out to be 102%.
On to `Cn1c(C(=O)NCCC2=CCCCC2)cc2c(=O)n3ccccc3nc21`, for which the viability amounted to 96.1%.
To `O=C1CCC(c2ccccc2)N1C(=O)c1cccnc1` (centres undefined) belongs 98.8%.
In the case of `Cc1ccc(-n2nnnc2SCC(=O)N2CCc3ccccc3C2)cc1`, the viability was 82.1%.
As to `COC(=O)c1oc2ccc(OC)cc2c1N`, the viability came to 100%.
Consider `O=C(C1CCC(CNS(=O)(=O)c2cccc3cccnc23)CC1)N1CCCC1` (centres undefined), for which the viability came out at 99.9%.
Take `FC(F)(F)C(F)(F)C(F)(F)c1nnc2ccc(N3CCOCC3)nn12`: the viability is 83.7%.
